HP1b chromo inh = HTS for Inhibitors of HP1-beta Chromodomain Interactions with Methylated Histone Tails; Chromobox protein homolog 1 (Homo sapiens), P83916; AID 540317, 2011; 390,000 tested, 0.56% active; Potency, µM (doses to about 114 µM), hits mostly inhibitors; AlphaScreen HP1-beta / biotin-H3K9me3 peptide binding; further: nearly all actives have a fitted effect of over 70% in size
Target sequence (P83916 whole entry, looked up): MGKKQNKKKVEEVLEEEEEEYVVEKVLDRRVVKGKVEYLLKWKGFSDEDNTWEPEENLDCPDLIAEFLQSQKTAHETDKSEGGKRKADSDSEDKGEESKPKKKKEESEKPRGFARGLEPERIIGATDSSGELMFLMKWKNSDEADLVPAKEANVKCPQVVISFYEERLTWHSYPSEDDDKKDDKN
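HP1-beta protein (50 nM final) preincubated 30 min at room temperature with biotinylated H3(1-18)K9me3 peptide (50 nM) in PBS pH 7.4, 0.01% Tween-20, then compound added for 30 min. AlphaScreen streptavidin donor/nickel chelate acceptor beads (10 ug/mL final), 30 min dark, luminescence read.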
JMJD2A Tudor = qHTS Assay for Inhibitors of JMJD2A-Tudor Domain; Lysine-specific demethylase 4A (Homo sapiens), O75164; AlphaScreen JMJD2A-Tudor / H3K4me3 peptide binding; Potency, µM (top dose mostly 114 µM), most hits filed as inhibitors; 390,000 tested, 4.4% active; AID 504339, 2011; further: nearly all actives have a fitted effect of over 50% in size
PLK1 PBD inh = qHTS for Inhibitors of PLK1-PDB (polo-like kinase 1 - polo-box domain): Primary Screen | Potency, µM, usual class: inhibitors | Plk1 PBD binding of FITC phosphopeptide, fluorescence polarization | 360,000 tested, 2.8% active | AID 720504, 2013 | Serine/threonine-protein kinase PLK1 (Homo sapiens), P53350; further: series mostly up to about 57 µM; nearly all actives have a fitted effect of over 65% in size
PI5P4Ka inh = qHTS for Inhibitors of phosphatidylinositol 5-phosphate 4-kinase (PI5P4K); Phosphatidylinositol 5-phosphate 4-kinase type-2 alpha (Homo sapiens), P48426; PI5P4Kalpha enzyme, ADP-Glo luminescence, 60 min; hits give low values; max response, %; 330,000 tested, 1.2% active; AID 652105, 2013; active means max response of -50% or lower; inconclusive means between -30% and -50%; inactive means -30% or higher; further: value at the top dose of about 77 µM
Target sequence (P48426 whole entry, looked up): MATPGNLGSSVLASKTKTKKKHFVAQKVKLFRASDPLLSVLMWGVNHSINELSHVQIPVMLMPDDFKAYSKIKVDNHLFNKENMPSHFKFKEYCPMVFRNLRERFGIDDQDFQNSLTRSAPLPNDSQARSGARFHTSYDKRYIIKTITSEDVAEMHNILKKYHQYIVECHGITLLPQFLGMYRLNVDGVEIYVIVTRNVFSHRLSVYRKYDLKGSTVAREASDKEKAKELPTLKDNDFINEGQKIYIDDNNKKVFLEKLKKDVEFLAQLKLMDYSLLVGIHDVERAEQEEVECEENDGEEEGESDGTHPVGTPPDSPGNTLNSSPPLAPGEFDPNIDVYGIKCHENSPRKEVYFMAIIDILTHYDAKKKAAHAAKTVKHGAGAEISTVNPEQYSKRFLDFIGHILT
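Reactions run in 0.038 M HEPES pH 7.4, 0.28 mM EGTA, 0.1% CHAPS and 5% DMSO, with PI5P4Kalpha, substrate, compound and 5 microM ATP final, one hour at room temperature. Readout is ADP-Glo luminescence.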
G9a inh = qHTS Assay for Inhibitors of Histone Lysine Methyltransferase G9a; Histone-lysine N-methyltransferase EHMT2 (Homo sapiens), Q96KQ7; G9a H3K9 monomethylation, AlphaScreen, 2 h; Potency, µM (highest dose often 102 µM), most hits filed as inhibitors; 350,000 tested, 8.8% active; further: nearly all actives have a fitted effect of over 75% in size
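Quantitative HTS format: methyltransferase activity on a biotin-tagged H3K9 peptide is measured by AlphaScreen, using a rabbit anti-monomethyl-H3K9 antibody with streptavidin donor and anti-IgG acceptor beads. Final levels are 20 nM enzyme, 500 nM peptide, 20 uM SAM; 2 h RT.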
BAZ2B block = qHTS Assay for Inhibitors of BAZ2B; AlphaScreen BAZ2B-H3K14Ac peptide displacement; 360,000 tested, 4.4% active; Potency, µM (series often up to 114 µM), most hits filed as inhibitors; Bromodomain adjacent to zinc finger domain protein 2B (Homo sapiens), Q9UIF8; further: nearly all actives have a fitted effect of over 60% in size
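Inhibition is scored as reduced AlphaScreen emission. The BAZ2B/b-H3(5-23)K14Ac complex (50 nM each) in PBS pH 7.4, 0.01% Tween-20 meets compound (up to 110 uM) for 30 min at RT before bead addition.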
ADP-Glo counter = qHTS for Inhibitors of PI5P4K: ADP-Glo counter assay. shares compounds with PI5P4Ka inh. ADP-Glo detection counter-screen, luciferase luminescence, no enzyme. Potency, µM (series often up to 76.9 µM), most hits filed as inhibitors. 1,100 tested, under 10 active
Numbers stand for hits; . = inactive; ? = inconclusive; / = not tested or not shown; [ ] = another dose, or the depositor's remark. In the library only some 12% were active in any assay of this set; here they are far more common. Unless noted, the call rests on the fitted dose curve; in most records, active means well fitted curve in the direction sought with a large enough effect; inconclusive means small, poorly fitted or top-dose-only effect, or another doubt; inactive means no such curve, though single readings can be large; an effect the other way counts as inactive or inconclusive.

SMILES | HP1b chromo inh | JMJD2A Tudor | PLK1 PBD inh | PI5P4Ka inh | G9a inh | BAZ2B block | ADP-Glo counter
Cn1cc(C=C2C(=O)OC3(CCCCC3)OC2=O)c2ccccc21 | . | . | . | . | / | . | /
COc1cccc(CN2C(=O)NC3(CCCCCC3)C2=O)c1 | . | . | . | . | . | . | /
N[C@@H](Cc1ccc(O)cc1)C(=O)O | / | / | / | / | . | / | /
O=C(COc1ccc(Cl)cc1)OCc1cc(=O)n2nc(C3CCCCC3)sc2n1 | . | . | / | / | . | . | /
O=C(OCC(=O)N1CCCCCC1)c1ccc(Cl)c(S(=O)(=O)N2CCCC2)c1 | ? | 20µM | 11µM | -61 | . | / | .
O=C(c1ccco1)N1CCN(C(=O)c2ccc(-c3ccc([N+](=O)[O-])cc3)o2)CC1 | . | 40µM | . | -74 | / | / | .
Cc1ccc(O)c2ncccc12 | / | / | / | / | .[12.7 µM] | / | /
Cc1ccc(CCNC(=O)c2cc3sccc3n2Cc2ccc(Cl)cc2)cc1 | . | . | / | / | . | . | /
CC(=O)C1=C(c2ccccc2)NC(=O)NC1c1ccc2c(c1)OCO2 (stereo not drawn) | . | . | . | . | / | . | /
CCc1nn(CC(=O)N(C)C2CCCCC2)c(=O)c2cc3cc(C)ccc3n12 | . | . | . | . | / | . | /
CCOC(=O)c1cccc(N2C(=O)Nc3ccccc3N2O)c1 | . | . | . | . | . | ? | /
O=C(NNc1cccc(Cl)n1)c1ccc(Cl)cc1Cl | . | . | . | . | . | . | /
Cc1cc(C)c(C)c(S(=O)(=O)N[C@@H](C)C(=O)OCc2cc(=O)n3cc(Br)ccc3n2)c1C | . | . | . | -52 | ? | 50µM | .
O=C(Cc1cccs1)NCCc1csc(-c2ccccc2)n1 | . | . | . | -60 | . | ? | .
CN(CC(=O)O)c1ccc(S(=O)(=O)N2CCOCC2)cc1[N+](=O)[O-] | . | . | . | . | . | . | /
COc1ccc2c(CC(=O)N3CCN(S(=O)(=O)c4ccc(F)cc4)CC3)coc2c1 | . | ? | . | -53 | .[12.7 µM] | ? | .
CC1CCn2c(nc3cc(C(=O)NCc4ccc(OC(C)C)cc4)ccc32)C1 (stereo not drawn) | . | . | / | / | . | . | /
CCCCC1=CC2=CC(=O)C(C)(OC(=O)C3CCCC3)C(=O)C2=CO1 (stereo not drawn) | ? | 79µM | ? | -73 | ? | 50µM | .
O=C(Nc1cccc(S(=O)(=O)N2CCOCC2)c1)c1c2c(nc3ccccc13)CCC2 | . | . | . | -64 | 22µM | ? | .
CCOc1ccc(-c2csc(-c3c(N)c(C(=O)c4ccc5c(c4)OCO5)n4ccccc34)n2)cc1 | . | . | / | / | . | . | /
O=C(CSc1nncn1-c1ccccc1)Nc1ccc(N2CCOCC2)cc1 | . | 10µM | 2.7µM | -56 | / | . | .
CCOC(=O)C1=C(C)N(CCCCCC(=O)O)C(=O)NC1c1ccccc1OS(=O)(=O)c1ccc(C)cc1 (stereo not drawn) | . | ? | . | . | / | / | /
CCS(=O)(=O)N1Cc2ccccc2CC1C(=O)Nc1nnc(SCc2ccc(C#N)cc2)s1 (stereo not drawn) | . | . | . | -57 | 45µM | . | .
Fc1ccc(NC(=S)NCc2ccccc2)cc1 | . | . | . | . | . | . | /
Cc1ccc(Nc2nc(NCc3ccco3)c3ccccc3n2)cc1 | . | ? | . | / | ? | . | .
SMILES | HP1b chromo inh | JMJD2A Tudor | PLK1 PBD inh | PI5P4Ka inh | G9a inh | BAZ2B block | ADP-Glo counter
CCc1nnc(NC(=O)c2cc(-c3ccco3)nc3ccccc23)s1 | . | ? | ? | -78 | 50µM | 40µM | .
O=C(Nc1cccnc1Cl)c1ccc(Cl)cc1 | . | . | . | . | . | . | /
CCOc1ccccc1C=NNC(=O)C(=O)NN=Cc1ccccc1OCC | . | . | . | . | / | / | /
CCC(=O)Nc1ccc(Cl)c(NC(=O)c2cccc(OC)c2)c1 | . | . | . | . | . | . | /
Cc1nc2nc(SCC(=O)c3cccc([N+](=O)[O-])c3)[nH]c2cc1Br | . | . | . | . | ? | . | /
O=C(CSc1ccc(C(F)(F)F)cc1[N+](=O)[O-])Nc1ccccc1 | . | . | . | / | . | . | /
Cc1ccc(NCC(=O)Nc2ccc(Br)cc2)cc1C | . | . | . | . | 56µM | ? | .
O=C(Cc1cccs1)Nc1ccc(N2CCOCC2)cc1 | . | ? | . | -53 | . | ? | .
O=C(CCC(=O)c1cccs1)Nc1ccc(N2CCCCC2)cc1 | . | ? | . | -76 | ? | ? | .
O=C(CCC(=O)c1cccs1)Nc1ncccc1O | . | ? | . | -56 | ? | 56µM | .
Oc1ccc(CNc2ccc(F)cc2)c2cccnc12 | . | 56µM | 3.4µM | -54 | 1.6µM | 25µM | .
CC12CCC(=O)N1C(C(=O)Nc1cccc(S(=O)(=O)N3CCCCC3)c1)CS2 (stereo not drawn) | . | . | . | . | . | . | /
Cc1cc(=O)n(CC(=O)O)c2ccccc12 | . | . | . | . | . | . | /
Cc1ccc(CSCC(=O)N2CCOCC2)cc1 | . | ? | 3µM | -52 | . | . | .
Cc1ccc(S(=O)(=O)N2CCN(C)CC2)cc1[N+](=O)[O-] | . | . | . | / | . | . | /
COC(=O)N1C(=O)[C@@](c2ccc(OC)cc2)(C(C)C)N1C(=O)OC | . | . | . | . | . | . | /
CCCCCCNC(=O)c1cc(-c2ccco2)nc2ccccc12 | 22µM | 20µM | 27µM | -86 | 8.9µM | 35µM | .
CNc1nc(-c2c(C)noc2C)nc2ccccc12 | / | / | / | / | .[0.501 µM] | / | /
CCOc1cccc(/C=N/N=C/c2cccc(OCC)c2O)c1O | . | . | . | . | . | . | /
CCOc1ccc2[nH]c(=O)c(C(c3nnnn3Cc3ccco3)N3CCCC(C)C3)cc2c1 (stereo not drawn) | . | . | ? | -54 | ? | ? | .
Cc1cc2ccccc2nc1SCC(=O)NC1CCCC1 | . | 14µM | 24µM | -65 | . | . | .
COc1ccccc1Cc1nc2ccccc2nc1SCC(=O)Nc1cccc(Cl)c1C | . | . | / | / | . | . | /

From PubChem BioAssay
